Screening data deposited in PubChem BioAssay by several laboratories.
PfHsp90 set2: growth inhibition of PfHsp90-expressing yeast, primary screen, antimalarial PfHsp90 inhibitor project, S. cerevisiae, BacTiter-Glo luminescence, single point, set 2. actives 0.32% (n = 310,000). AID 504621, 2011. BacTiter-Glo ATP, 48 h; yeast lacking PDR1 and PDR3 efflux regulators. inhibition, % at 9.4 µM;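 active means every replicate shows inhibition above about 80%, whatever the replicate mean, limit read from the data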;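 further: 0% = DMSO neutral controls and 100% = 20 µM radicicol positive controls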
tim23-1 inh: growth inhibitors of tim23-1 mutant yeast, primary screen, luminescence, uHTS; S. cerevisiae tim23-1 growth, BacTiter-Glo luminescence, 24 h; actives 1.3% (n = 330,000); inhibition, % at 20 µM;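 active means growth inhibition of the mutant yeast at or above 50%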;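 further: temperature-sensitive mutant grown at 25 °C; plate controls were DMSO-treated mutant yeast for no effect and medium wells lacking yeast for full effect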
NLRP3 yeast inh: NALP3 inflammasome inhibitors in reconstituted yeast, primary screen, luminescence, uHTS | inhibition, % at 10 µM | Yeast reconstituted NLRP3/ASC/caspase-1, beta-gal luminescence, 24 h | actives 0.39% (n = 330,000);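 active means inhibition of 50% or more; inactive means inhibition below 50%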;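 further: plate controls were induced DMSO wells for no effect and uninduced yeast grown without galactose for full effect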
TIM10 inh: growth inhibitors of isogenic TIM10 control yeast, primary screen, counter-screen for tim10-1 yeast inhibitor project, luminescence, uHTS | S. cerevisiae TIM10 strain growth, BacTiter-Glo luminescence, 24 h | inhibition, % at 10 µM | actives 1.4% (n = 330,000);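 active means inhibition of 40% or more at the single tested concentration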;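 further: wild-type TIM10 isogenic control strain grown at permissive 25 °C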
tim10-1 inh: growth inhibitors of tim10-1 mutant yeast, primary screen, luminescence, uHTS; S. cerevisiae tim10-1 ts strain growth, BacTiter-Glo, 24 h; inhibition, % at 20 µM; actives 2.2% (n = 330,000); AID 463190, 2010;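 active means inhibition of at least 40%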;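 further: mutant grown at 25 °C; 0% = DMSO wells with yeast and 100% = wells holding no yeast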
tim10-1 confirm: growth inhibitors of tim10-1 mutant yeast, confirmation, single concentration, luminescence, S. cerevisiae; shares compounds with tim10-1 inh; S. cerevisiae tim10-1 ts strain growth, BacTiter-Glo, 24 h; inhibition, % at 20 µM; actives 56% (n = 7,400); AID 463213, 2010;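 active means inhibition of yeast growth at or above a set limit in either of two repeat tests at 20 µM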;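 further: tim10-1 mutant grown at permissive 25 °C to find synthetic lethal compounds; 0% = DMSO yeast wells and 100% = medium wells without yeast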
TIM10 conf: growth inhibitors of wild-type TIM10 yeast, confirmation, counter-screen for tim10-1 synthetic lethality project, single concentration, luminescence, S. cerevisiae | actives 63% (n = 4,600) | S. cerevisiae tim10 strain growth, BacTiter-Glo luminescence, 24 h | inhibition, % at 10 µM | shares compounds with TIM10 inh;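 active means inhibition of yeast growth at or above a set limit in either of two replicates at 10 µM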;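 further: this counterscreen used the strain with wild-type TIM10; 0% = yeast with DMSO and 100% = medium wells lacking yeast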
tim23-1 conf: tim23-1 mutant yeast growth inhibitors, confirmation, luminescence, single concentration; shares compounds with tim23-1 inh; S. cerevisiae tim23-1 growth, BacTiter-Glo luminescence, 24 h; inhibition, % at 20 µM; actives 83% (n = 4,400); AID 463218, 2010;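 active means inhibition above about 39% in either of two replicate wells at 20 µM, limit read from the data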;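 further: temperature-sensitive tim23-1 mutant grown at 25 °C; 0% = DMSO wells with yeast and 100% = medium wells without yeast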
* hit, by the source's call; x = no result shown. Shown are actives, neighbours in structure and some others; about 3.7% of the full set was active somewhere.

SMILES	PfHsp90 set2	tim23-1 inh	NLRP3 yeast inh	TIM10 inh	tim10-1 inh	tim10-1 confirm	TIM10 conf	others
CN(C(=O)COC(=O)c1cn(C)c2ccccc12)C1CCCCC1	-17.4	35.9	12.2	22.7	23.7	x	x
Cc1ccc(NC(=O)CN2C(=O)CN=C(c3ccccc3)c3cc(Cl)ccc32)cc1	13.4	61.0*	18.6	11.0	45.4*	20.1	x	tim23-1 conf=52.0*
Cc1cc(O)c(CN2CC=C(c3ccccc3)CC2)cc1C(C)C	7.8	15.5	12.4	-8.4	17.7	x	x
CCCCC1(CCCC)C(=O)NC(=Nc2cccc(C)c2)NC1=O	17.9	29.6	21.9	9.5	40.1*	26.4	x
O=C1NC(=O)N(Cc2ccc(F)cc2)C(=O)/C1=C\c1ccc([N+](=O)[O-])s1	101.2*	60.3*	12.0	82.5*	70.0*	74.8*	25.1	tim23-1 conf=76.2*
COC(=O)C1=C(c2ccc3ccccc3c2)C[C@@H]2CC[C@H]1N2C(=O)NCc1ccc(C(F)(F)F)cc1	-31.1	33.8	21.1	2.6	20.4	x	x
COc1ccc(C(=O)c2nc3ccccc3n2C(C)C)cc1	35.8	19.1	8.4	0.5	-8.5	x	x
FC(F)(F)c1ccccc1CNCCc1c[nH]c2ccccc12	-4.5	34.6	35.0	61.2*	43.0*	62.2*	60.0*
CCOC(=O)c1ccc(N2C(=O)CC(N3CC=C(c4ccc(F)cc4)CC3)C2=O)cc1 (centres undefined)	-9.2	19.3	-2.8	56.6*	63.1*	61.6*	43.8*
Cc1ccc(/C=C2/Sc3ccc(C(=O)N4CCC5(CC4)OCCO5)cc3NC2=O)cc1	1.2	39.5	-0.2	22.6	47.3*	20.1	x
O=C1NC(=O)N(Cc2ccco2)C(=O)/C1=C\c1cccn1CCOc1ccc(Cl)cc1	-6.6	43.9	9.7	41.2*	47.4*	41.5*	39.2*
CC(NS(C)(=O)=O)c1nnc2n1-c1ccc(Br)cc1C(c1ccccc1Cl)=NC2 (centres undefined)	1.1	15.0	11.3	1.6	-10.0	x	x
O=C1NC(=O)N(Cc2ccc(F)cc2)C(=O)/C1=C\c1ccc(N2CCCC2)cc1	2.1	25.5	30.8	11.0	22.6	x	x
COC(=O)C(O)(c1ccc(NC(=S)NC(=O)c2ccc(Cl)cc2Cl)c(C)c1)C(F)(F)F (centres undefined)	-9.2	58.5*	18.2	23.1	52.9*	36.9*	x	tim23-1 conf=57.6*
COC(=O)C1=C(c2cc3ccccc3s2)C[C@@H]2CC[C@H]1N2C(=O)NCCNC(C)=O	3.5	-6.9	7.3	1.7	-19.8	x	x
CN(C)c1ccc(NC(=O)CN2C(=O)CN=C(c3ccccc3)c3cc(Cl)ccc32)cc1	-3.7	32.5	25.4	13.3	34.2	x	x
CCCC1(CCC)C(=O)NC(=Nc2ccccc2)NC1=O	-2.3	18.1	14.5	-8.9	17.3	x	x
N#CC1c2ccccc2-n2nncc2CN1S(=O)(=O)c1cc(Cl)cc(Cl)c1 (centres undefined)	10.9	x	x	x	x	x	x
COC(=O)C1=C(c2ccc(OCc3ccccc3)cc2)C[C@@H]2CC[C@H]1N2C(=O)NC1CCN(Cc2ccccc2)CC1	-9.7	25.0	13.9	6.0	14.9	x	x
Fc1ccc(C[n+]2c(-c3ccccc3)cc(-c3ccccc3)cc2-c2ccccc2)cc1	x	41.1	15.6	49.4*	55.4*	51.8*	58.5*
COc1cc(/C=C(/C)[N+](=O)[O-])ccc1OCc1ccccc1Cl	-30.5	52.3*	16.0	51.5*	49.0*	35.6*	43.5*	tim23-1 conf=71.2*
Cc1ccc(Cn2cc(C=O)c(-c3ccc(C)cc3)n2)cc1	9.2	52.7*	31.9	27.0	45.2*	34.5*	x	tim23-1 conf=65.4*
Cc1ccc(Cn2nnnc2CN2CCC(n3nnc4cc(C)ccc43)CC2)cc1	-54.2	44.6	14.1	49.8*	51.7*	46.1*	28.0*
CCc1cccc(C)c1NC(=S)N1CC2CC(C1)c1cccc(=O)n1C2 (centres undefined)	11.5	7.7	16.7	-13.7	4.6	x	x
O=C(NC1CC1)c1cn(Cc2ccccc2)nc1-c1ccccc1	x	6.0	13.2	2.3	1.1	x	x
SMILES	PfHsp90 set2	tim23-1 inh	NLRP3 yeast inh	TIM10 inh	tim10-1 inh	tim10-1 confirm	TIM10 conf	others
COc1ccc(CN2C(=O)NC(=O)/C(=C\c3ccco3)C2=O)cc1	-19.5	16.6	-12.8	-7.8	5.8	x	x
CCSc1cc(C2C(C#N)=C(N)Oc3n[nH]c(C)c32)c(C)o1 (centres undefined)	10.5	9.6	13.6	47.5*	63.0*	47.0*	44.6*
NC(=O)c1ccc(OCCC(O)N2CC=C(c3ccc(F)cc3)CC2)cc1 (centres undefined)	-2.4	-49.3	15.0	-12.4	-20.4	x	x
COC1C(C)OC(OC2CC(C)(O)Cc3cc4c(c(O)c32)C(=O)c2c(O)cc3c(c2C4=O)OC2OC3(C)C(O)C(N(C)C)C2O)C(OC)C1(C)OC (centres undefined)	-38.0	x	x	x	x	x	x
COc1ccc(CN2C(=O)NC(=O)/C(=C/c3ccc([N+](=O)[O-])s3)C2=O)cc1	101.1*	58.8*	2.1	81.7*	67.1*	74.5*	24.3	tim23-1 conf=75.2*
OC(Cn1c2ccccc2c2ccccc21)C[n+]1cccc2ccccc21 (centres undefined)	9.0	33.2	23.4	57.4*	49.1*	43.0*	43.0*
N#CC(C#N)=NNc1ccc(-n2ccc(C(F)(F)F)n2)cc1	-15.6	51.0*	38.3	47.6*	49.9*	59.3*	23.4	tim23-1 conf=61.2*
C=CCSc1nc2c(c(-c3ccsc3)c1C#N)CN(C)CC2	4.1	6.1	7.0	24.1	21.2	x	x
Cc1ccc(Cn2nnnc2CN2CCC(n3nnc4cc(C(F)(F)F)ccc43)CC2)cc1	x	18.3	14.0	33.2	36.1	x	x
CN1C(=O)c2ccccc2Sc2ccc(C(=O)N3CCC4(CC3)OCCO4)cc21	x	28.7	14.2	27.5	1.8	x	x
COc1ccc(N2C(=O)NC(=O)/C(=C\c3ccc([N+](=O)[O-])s3)C2=O)cc1	22.6	43.2	20.7	80.9*	67.9*	71.4*	38.3*
CN1C(=O)C(=Cc2ccc(OCC(=O)Nc3ccccc3)cc2)C(=O)N(C)C1=O	9.6	6.9	15.6	5.6	12.2	x	x
